# Measurements taken from the supplement of paper PMC8728848.
# This excerpt belongs to a sample that is enriched for the strongest signals.
# B1: Epa23 (Candida glabrata) (protein)
# chain: MGSSHHHHHHSSGLVPRGSHMIPNPFEGTINNFPSGCSPNHGLYNRGLTMELYNYSYIHPQSIQSYFNTSTLKKMEKGQCWDPSYLDVNYPRTGYKTHNRFAKVNGIDGILDFEFNPTRSCVPSKGQLPQNYNYPLQFTLSNFTMLLYGYFKPKVTAKHTFTIFADDLLFLNFGAGNAFDCCQQQDTIDDFGNYQAYALWGSDTQQNTLTVNLDANIYYPIRMFYNNRDFKGALNMYFTTDESNTKINDFSGYLFNIPDSSEGCPAHISYETECGNVSG
# Legend:
# Assay in all cases: glycan array binding signal (z-score within array); higher = stronger binding
# Conditions in all cases: glycan notation: IUPAC condensed, linker removed
# [1] = molecular target: Fuc(a1-2)[GalNAc(a1-3)]Gal(b1-3)GlcNAc(b1-3)GalNAc
# In short: (§1)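 Glycan array binding is given as a within-array Z-score, which can be read as non-binding when negative. The arrays, 3228 of them, came from the Consortium for Functional Glycomics database and were retained only where the protein sequence was available. Z-scores were averaged across arrays of the same protein sequence at different concentrations or buffers and across linkers.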
# [2] = molecular target: Fuc(a1-2)[GalNAc(a1-3)]Gal(b1-4)Glc
# In short: as §1
# [3] = molecular target: Fuc(a1-3)[Gal3S(b1-4)]GlcNAc6S
# In short: as §1
# Gal(a1-3)Gal(b1-4)GlcNAc = molecular target: Gal(a1-3)Gal(b1-4)GlcNAc
# In short: as §1
# Gal(a1-6)Glc = molecular target: Gal(a1-6)Glc
# In short: as §1
# [4] = molecular target: Gal(b1-3)GlcNAc(a1-6)Gal(b1-4)GlcNAc
# In short: as §1
# [5] = molecular target: Gal(b1-3)[Fuc(a1-4)]GlcNAc(b1-6)GalNAc
# In short: as §1
# Gal(b1-4)Glc = molecular target: Gal(b1-4)Glc
# In short: as §1
# [6] = molecular target: Gal(b1-4)GlcNAc(b1-2)Man(a1-3)[Gal(b1-4)GlcNAc(b1-2)Man(a1-6)][GlcNAc(b1-4)]Man(b1-4)GlcNAc(b1-4)[Fuc(a1-6)]GlcNAc
# In short: as §1
# [7] = molecular target: Gal(b1-4)GlcNAc(b1-2)Man(a1-6)[GlcNAc(b1-2)Man(a1-3)]Man(b1-4)GlcNAc(b1-4)GlcNAc
# In short: as §1
# [8] = molecular target: Gal(b1-4)GlcNAc(b1-2)Man(a1-6)[Man(a1-3)]Man(b1-4)GlcNAc(b1-4)GlcNAc
# In short: as §1
# [9] = molecular target: Gal(b1-4)GlcNAc(b1-2)[Gal(b1-4)GlcNAc(b1-6)]Man(a1-6)[Gal(b1-4)GlcNAc(b1-2)Man(a1-3)]Man(b1-4)GlcNAc(b1-4)GlcNAc
# In short: as §1
# [10] = molecular target: Gal(b1-4)GlcNAc(b1-3)Gal(b1-4)GlcNAc
# In short: as §1
# [11] = molecular target: Gal(b1-4)GlcNAc(b1-3)Gal(b1-4)GlcNAc(b1-2)Man(a1-3)[Gal(b1-4)GlcNAc(b1-3)Gal(b1-4)GlcNAc(b1-2)Man(a1-6)]Man(b1-4)GlcNAc(b1-4)GlcNAc
# In short: as §1
# [12] = molecular target: Gal(b1-4)GlcNAc(b1-3)Gal(b1-4)GlcNAc(b1-2)[Gal(b1-4)GlcNAc(b1-3)Gal(b1-4)GlcNAc(b1-6)]Man(a1-6)[Gal(b1-4)GlcNAc(b1-3)Gal(b1-4)GlcNAc(b1-2)Man(a1-3)]Man(b1-4)GlcNAc(b1-4)[Fuc(a1-6)]GlcNAc
# In short: as §1
# [13] = molecular target: Gal(b1-4)GlcNAc(b1-3)Gal(b1-4)GlcNAc(b1-3)Gal(b1-4)GlcNAc(b1-2)[Gal(b1-4)GlcNAc(b1-3)Gal(b1-4)GlcNAc(b1-3)Gal(b1-4)GlcNAc(b1-6)]Man(a1-6)[Gal(b1-4)GlcNAc(b1-3)Gal(b1-4)GlcNAc(b1-3)Gal(b1-4)GlcNAc(b1-2)Man(a1-3)]Man(b1-4)GlcNAc(b1-4)[Fuc(a1-6)]GlcNAc
# In short: as §1
# [14] = molecular target: Gal(b1-4)GlcNAc(b1-3)Gal(b1-4)GlcNAc(b1-3)Gal(b1-4)GlcNAc(b1-3)Gal(b1-4)GlcNAc(b1-2)Man(a1-3)[Gal(b1-4)GlcNAc(b1-3)Gal(b1-4)GlcNAc(b1-3)Gal(b1-4)GlcNAc(b1-3)Gal(b1-4)GlcNAc(b1-2)Man(a1-6)]Man(b1-4)GlcNAc(b1-4)GlcNAc
# In short: as §1
# [15] = molecular target: Gal(b1-4)GlcNAc(b1-3)Gal(b1-4)GlcNAc(b1-3)Gal(b1-4)GlcNAc(b1-3)Gal(b1-4)GlcNAc(b1-2)[Gal(b1-4)GlcNAc(b1-3)Gal(b1-4)GlcNAc(b1-3)Gal(b1-4)GlcNAc(b1-3)Gal(b1-4)GlcNAc(b1-6)]Man(a1-6)[Gal(b1-4)GlcNAc(b1-3)Gal(b1-4)GlcNAc(b1-3)Gal(b1-4)GlcNAc(b1-3)Gal(b1-4)GlcNAc(b1-2)Man(a1-3)]Man(b1-4)GlcNAc(b1-4)[Fuc(a1-6)]GlcNAc
# In short: as §1
# [16] = molecular target: Gal(b1-4)GlcNAc(b1-3)Gal(b1-4)GlcNAc(b1-3)Gal(b1-4)GlcNAc(b1-3)Gal(b1-4)GlcNAc(b1-3)Gal(b1-4)GlcNAc(b1-2)Man(a1-3)[Gal(b1-4)GlcNAc(b1-3)Gal(b1-4)GlcNAc(b1-3)Gal(b1-4)GlcNAc(b1-3)Gal(b1-4)GlcNAc(b1-3)Gal(b1-4)GlcNAc(b1-2)Man(a1-6)]Man(b1-4)GlcNAc(b1-4)GlcNAc
# In short: as §1
# [17] = molecular target: Gal(b1-4)GlcNAc(b1-3)Gal(b1-4)GlcNAc(b1-3)Gal(b1-4)GlcNAc(b1-3)Gal(b1-4)GlcNAc(b1-3)Gal(b1-4)GlcNAc(b1-2)Man(a1-3)[Gal(b1-4)GlcNAc(b1-3)Gal(b1-4)GlcNAc(b1-3)Gal(b1-4)GlcNAc(b1-3)Gal(b1-4)GlcNAc(b1-3)Gal(b1-4)GlcNAc(b1-2)Man(a1-6)]Man(b1-4)GlcNAc(b1-4)[Fuc(a1-6)]GlcNAc
# In short: as §1
# [18] = molecular target: Gal(b1-4)GlcNAc(b1-3)Gal(b1-4)GlcNAc(b1-3)Gal(b1-4)GlcNAc(b1-3)Gal(b1-4)GlcNAc(b1-3)Gal(b1-4)GlcNAc(b1-2)[Gal(b1-4)GlcNAc(b1-3)Gal(b1-4)GlcNAc(b1-3)Gal(b1-4)GlcNAc(b1-3)Gal(b1-4)GlcNAc(b1-3)Gal(b1-4)GlcNAc(b1-6)]Man(a1-6)[Gal(b1-4)GlcNAc(b1-3)Gal(b1-4)GlcNAc(b1-3)Gal(b1-4)GlcNAc(b1-3)Gal(b1-4)GlcNAc(b1-3)Gal(b1-4)GlcNAc(b1-2)Man(a1-3)]Man(b1-4)GlcNAc(b1-4)[Fuc(a1-6)]GlcNAc
# In short: as §1
# [19] = molecular target: Gal(b1-4)GlcNAc(b1-6)Gal(b1-4)GlcNAc
# In short: as §1
# [20] = molecular target: Gal(b1-4)GlcNAc(b1-6)GalNAc
# In short: as §1
# Gal3S4S(b1-4)GlcNAc = molecular target: Gal3S4S(b1-4)GlcNAc
# In short: as §1
# Gal6S(b1-4)Glc = molecular target: Gal6S(b1-4)Glc
# In short: as §1
# Gal6S(b1-4)Glc6S = molecular target: Gal6S(b1-4)Glc6S
# In short: as §1
# Gal6S(b1-4)GlcNAc = molecular target: Gal6S(b1-4)GlcNAc
# In short: as §1
# Gal6S(b1-4)GlcNAc6S = molecular target: Gal6S(b1-4)GlcNAc6S
# In short: as §1
# [21] = molecular target: GalNAc(a1-3)GalNAc(b1-3)Gal(a1-4)Gal(b1-4)Glc
# In short: as §1
# GalNAc(b1-4)GlcNAc = molecular target: GalNAc(b1-4)GlcNAc
# In short: as §1
binder,measurement,setting,value
B1,glycan array binding signal (z-score),[1],-0.229
same,glycan array binding signal (z-score),[2],-0.234
same,glycan array binding signal (z-score),[3],-0.161
same,glycan array binding signal (z-score),Gal(a1-3)Gal(b1-4)GlcNAc,-0.008
same,glycan array binding signal (z-score),Gal(a1-6)Glc,-0.007
same,glycan array binding signal (z-score),[4],-0.078
same,glycan array binding signal (z-score),[5],-0.177
same,glycan array binding signal (z-score),Gal(b1-4)Glc,-0.134
same,glycan array binding signal (z-score),[6],-0.232
same,glycan array binding signal (z-score),[7],-0.223
same,glycan array binding signal (z-score),[8],-0.182
same,glycan array binding signal (z-score),[9],0.12
same,glycan array binding signal (z-score),[10],0.139
same,glycan array binding signal (z-score),[11],0.484
same,glycan array binding signal (z-score),[12],2.44
same,glycan array binding signal (z-score),[13],3.33
same,glycan array binding signal (z-score),[14],2.62
same,glycan array binding signal (z-score),[15],3.79
same,glycan array binding signal (z-score),[16],3.01
same,glycan array binding signal (z-score),[17],2.83
same,glycan array binding signal (z-score),[18],4.71
same,glycan array binding signal (z-score),[19],1.43
same,glycan array binding signal (z-score),[20],0.008
same,glycan array binding signal (z-score),Gal3S4S(b1-4)GlcNAc,-0.241
same,glycan array binding signal (z-score),Gal6S(b1-4)Glc,6.7
same,glycan array binding signal (z-score),Gal6S(b1-4)Glc6S,11.8
same,glycan array binding signal (z-score),Gal6S(b1-4)GlcNAc,5.69
same,glycan array binding signal (z-score),Gal6S(b1-4)GlcNAc6S,13.5
same,glycan array binding signal (z-score),[21],-0.137
same,glycan array binding signal (z-score),GalNAc(b1-4)GlcNAc,-0.168
